# Compound activity as filed in PubChem.
# KDM5B inh – KDM5B demethylase inhibition. 2.6% of 220,000 active. Potency, µM (titrated, usually from 57.7 µM), actives largely listed as inhibitors. AID 1347165. KDM5B demethylase, FDH-coupled NADH fluorescence (FDH is formaldehyde dehydrogenase); also: potency is read from the fitted curve at half-maximal effect; 0% is about no effect; nearly all actives have a fitted effect of over 70% in size
#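 Measured: NADH fluorescence change, 30 min, RT. System: KDM5BΔAP 200 nM final, H3K4me3 peptide, α-KG, Fe(II), ascorbate, NAD⁺ plus FDH, pH 7.5 HEPES. Compounds: titrated, 10 min pre-incubation with enzyme.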
# IP6K1 inh – blocks human inositol hexakisphosphate kinase 1; 0.81% of 140,000 active; Q92551; activity change, % (series mostly up to about 58 µM); IP6K1 kinase, ADP-Glo luminescence, 2 h; hits give low values; AID 1645851; in the data active = activity change below about -25%; also: % is scaled to controls: 0 for no effect and ±100 for the full control effect
# Target sequence (Q92551 whole entry, looked up): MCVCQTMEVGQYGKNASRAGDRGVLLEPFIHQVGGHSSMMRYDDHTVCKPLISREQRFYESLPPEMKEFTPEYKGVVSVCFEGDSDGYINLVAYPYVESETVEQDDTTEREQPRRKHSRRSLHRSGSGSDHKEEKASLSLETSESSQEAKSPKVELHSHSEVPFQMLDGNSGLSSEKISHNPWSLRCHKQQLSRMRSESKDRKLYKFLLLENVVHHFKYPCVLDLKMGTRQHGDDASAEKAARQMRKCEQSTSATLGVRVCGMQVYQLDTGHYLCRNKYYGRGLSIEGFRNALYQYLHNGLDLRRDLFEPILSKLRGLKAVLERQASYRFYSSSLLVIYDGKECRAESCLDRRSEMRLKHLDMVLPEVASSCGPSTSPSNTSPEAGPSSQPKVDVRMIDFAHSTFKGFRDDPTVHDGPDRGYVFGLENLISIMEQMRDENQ
#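 ADP-Glo luminescence measures ADP made by human IP6K1 during a 2 h RT reaction with ATP/IP6 (mix at 1.3 mM/130 uM); top library doses 57.5 and 19.1 uM final.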
# Active calls of the source: *; i = inactive; ? = inconclusive; nt = no result shown. This is a sample that favours compounds with a hit; in the whole collection about 2.8% have one here.
SMILES,KDM5B inh,IP6K1 inh
Cc1cccc(S(=O)(=O)N2CCCN(C)c3ccccc32)c1,i,-6
Cc1ccc(-c2ccc3nnc(CNC(=O)c4cc(F)ccc4Cl)n3n2)cc1,13µM*,-14
NC(=O)c1cc(S(=O)(=O)NCC2CCC(C(=O)Nc3ccc(Cl)cc3)CC2)cs1 (stereo unspecified),i,1
CCN(CC)c1nc2ccccc2nc1C(=O)Nc1cccc(OC)c1,i,nt
O=C(C1CCCC1)N1CCN(c2nccc(Nc3ccccc3Cl)n2)CC1,nt,2
CCn1c(C(=O)NC2CCN(CC(=O)NC3CC3)CC2)cc2ccccc21,i,nt
Cc1cc(-c2cc3c(cn2)CN(Cc2ccccc2O)CCN3)ccn1,i,-3
Cn1cccc1CN1CCC2(C1)C(=NC1CCCCC1)NC(=O)N2c1cc(F)cc(F)c1 (stereo unspecified),?,-2
FC(F)(F)c1ccc(N2CCC(N[C@@H]3C[C@@H]4OCC[C@@H]43)CC2)nc1,20µM*,5
COc1cccc(-c2ncc3c(n2)OCCN(Cc2ccc(F)cc2F)C3=O)c1,35µM*,-9
Cn1nc(C2CCNC2)c2c(C(=O)NC3CC3)cc(C3CC3)nc21 (stereo unspecified),100µM*,0
CN(Cc1ccccc1)C(=O)CCc1ccnc(N2CCOCC2)c1,25µM*,1
Cc1ccc(CSc2oc(-c3ccco3)nc2S(=O)(=O)c2ccc(Cl)cc2)cc1,?,1
CC1CCCC/C1=N\NC(=O)CCC(=O)Nc1ccc(Br)cc1 (stereo unspecified),i,nt
OCC1CN(c2ncccn2)CC12CCN(Cc1c[nH]c3ccccc13)CC2 (stereo unspecified),?,18
Fc1ccc(Cc2nc3nccc(-c4ccccc4)n3n2)cc1,28µM*,-3
Cc1cccc(C(=O)NCc2nnc3cc(-c4nc(C)no4)ccn23)c1,25µM*,8
Cc1noc(C)c1-c1cc2cc(CO)oc2c(NC2CCOCC2)n1,35µM*,9
COc1cccc(Nc2ncc(-c3c(C)noc3C)c3c2OCC3)c1,35µM*,-9
CN1CCC2(C1)CN(Cc1ccccc1)c1ccc(C(=O)NC3COC3)cc12 (stereo unspecified),40µM*,11
COc1ccccc1Nc1ccnc(N2CCC(NC(=O)Cc3cccc(Cl)c3)CC2)n1,nt,-2
CC(C)NC(=O)c1nc(-c2ccsc2)c2cnccn12,40µM*,2
CCC(=O)N1CCc2cc(Br)cc(S(=O)(=O)CCC(=O)N3CCN(c4ccc(OC)cc4)CC3)c21,i,-8
COc1ncccc1-c1nc(-c2c(C)noc2C)cc2c1cc(C)n2C,i,-8
CCN1CCN(c2ccc(NC(=O)c3cccc(NC(=O)c4cccs4)c3)cc2)CC1,i,nt
SMILES,KDM5B inh,IP6K1 inh
CN1C(=O)c2cccn2CC1CNC(=O)C1(S(=O)(=O)c2ccc(Cl)cc2)CC1 (stereo unspecified),i,-1
Cc1ccc(-c2onc(C)c2C)cc1S(=O)(=O)Nc1ccc(Cl)cn1,?,36
COCCOCc1ccc(CC2CCN(C(=O)c3ccc(OC)cc3OC)CC2)cc1,nt,0
COC(=O)N1CCC2(C1)N=C(c1ccccn1)C(=O)N2 (stereo unspecified),35µM*,-2
COc1ccc(-c2cccc(C(=O)N3CCN(C(=O)Nc4ccc(Cl)cc4)CC3)c2)nn1,nt,-2
C=CCNC(=O)C(NC(=O)c1cccs1)C1CCN(C(=O)c2ccc(F)cc2)CC1 (stereo unspecified),28µM*,12
O=C(c1ccc(Cl)cc1)N1CC2(CCCN2CC2CCCCC2)Cc2ccccc21 (stereo unspecified),56µM*,3
O=S1(=O)NCC2(CCN(Cc3ccoc3)CC2)Oc2ncccc21,50µM*,2
CCOCCOC(=O)COc1ccc2c(=O)c(Oc3cc(C)c(Cl)c(C)c3)coc2c1,i,nt
COc1cccc(CC(=O)N2CC(CNc3ccccc3)C3(C2)CN(c2ccccc2)C3)c1 (stereo unspecified),18µM*,10
COc1ccc(-c2cc3c(=O)n(CCNC(=O)c4ccc(OC)c(OC)c4)ccn3n2)cc1,?,-9
O=C(O)c1ccc2c(c1)n(Cc1ccccc1)c(=O)c1ccnn12,28µM*,5
CCn1cnnc1-c1nn(C)c2c1CN(C(=O)CCC(=O)N1CC(=O)Nc3ccccc31)CC2,14µM*,-8
COc1ccc(-c2cc(C(=O)O)c3cc(C)c(C)cc3n2)cc1,i,nt
COCCc1nc(CNC(=O)C(c2cccc(F)c2)N(C)C)no1 (stereo unspecified),22µM*,8
COc1ccc(C(=O)Oc2ccccc2C)cc1Br,i,nt
O=C1c2cnc(-c3cc(F)cc(F)c3)nc2OCCN1Cc1ccccc1,?,4
COc1ccc2nc([C@H]3CCN(C(C)C)C3)[nH]c2c1,32µM*,-12
CCNC(=O)c1sc2ncnc(NC[C@H]3C[C@@H]4C=C[C@H]3C4)c2c1C,?,15
COc1ccc(-c2nc3cnccn3c2NCCC(=O)Nc2ccc(C)cc2C)cc1,25µM*,1
O=C(NC1CC1)C(NCc1ccc(C(F)(F)F)cc1)c1ccccc1 (stereo unspecified),i,nt
CNS(=O)(=O)Cc1ccc(CNC(=O)NC(C)CO)cc1 (stereo unspecified),i,nt
CS(=O)(=O)N1CCC(OC2CCN(C(=O)NCc3ccco3)CC2)CC1,i,12
O=C(CCc1ccnc(N2CCOCC2)c1)N1CCN(C(=O)c2ccco2)CC1,?,-7
OC1(CN2CCCCC2)CCN(Cc2ccc(C(F)(F)F)cc2F)C1 (stereo unspecified),i,1
SMILES,KDM5B inh,IP6K1 inh
Cc1c(-c2cccc(Cl)c2)nc2ccccc2c1C(=O)NC1CCCCC1,i,nt
CN(C)C[C@@H]1CN(C2CCOCC2)C[C@H]1NC(=O)c1ccc2cc[nH]c2c1,i,-3
COc1ccc(C)c2sc(N(Cc3cccnc3)C(=O)c3ccc(S(=O)(=O)N(C)C)cc3)nc12,i,nt
COCCNC(=O)C1CCCN(c2nc3ncccc3o2)C1 (stereo unspecified),28µM*,16
O=C(NCC1Cn2cccc2CN1Cc1cccnc1)Nc1ccccc1 (stereo unspecified),?,5
COc1cccc(C(=O)N2CC(N3C(=O)c4c(c(C)nn4-c4ccccc4)C3C)C2)c1 (stereo unspecified),nt,16
CC(C)(C)C1CCC(=NNC(=O)Cc2ccccc2)CC1 (stereo unspecified),i,nt
COc1ccc(C(=O)Nc2c(NCc3ccccc3)c3ccccc3oc2=O)cc1Br,i,nt
O=C(c1ccc(Cl)cc1)N1CCCN(c2ccnc3ccnn23)CC1,nt,2
COc1ccc(C(=O)N[C@@H]2CCC[C@@H]2C(=O)N2CCN(c3ccccn3)CC2)cc1,?,12
COc1ccc(C)cc1N1CC(C(=O)Nc2ccc(S(=O)(=O)Nc3ncccn3)cc2)CC1=O (stereo unspecified),i,nt
CCCc1noc(-c2cccn3c(CNC(=O)Cc4cccc(OC)c4)nnc23)n1,i,0
O=C(N[C@H](Cc1ccccn1)C1CC(O)C1)c1cccc2c1NCCC2 (stereo partly specified),32µM*,-4
Cc1ccc(-c2ccc3nnc(CNC(=O)c4cccc(N(C)C)c4)n3n2)cc1C,i,-16
O=C(Nc1ccccc1)N[C@H]1CO[C@H]2[C@@H]1OC[C@@H]2Nc1nccc(C2CCCC2)n1,i,6
CN(C)c1ccc(C(=O)NNC(=O)c2ccccc2F)cc1,i,nt
Cc1ccccc1-c1[nH]nc2ncc(-c3ccccc3O)nc12,i,25
CN(Cc1cc(C2CC2)n[nH]1)c1cc(C2CC(N)C2)nc(N)n1 (stereo unspecified),?,9
